From PubChem BioAssay AID488890 (Southern Research Specialized Biocontainment Screening …, 2010)
Among all 320,000 compounds or so, about 1,300 (0.41%) were called active. Inconclusive results (about 3%) are left out. How the calls were made is not given here. The list is a sample of the results. Entries with a potency or affinity are not part of this list.

Assay: growth inhibition of non-replicating M. tuberculosis (AID 488890);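 further: plate controls were DMSO cells for no effect and high antibiotic wells for full effect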
Conditions: Mycobacterium tuberculosis non-replicating, at 25 µM, stronger effect = higher value

| SMILES | inhibition |
| --- | --- |
| O=C(NCc1nnc(SCC(=O)N2CCC(Cc3ccccc3)CC2)o1)c1ccccc1F | 47.1% |
| CCCCn1c(N)c(N(C)C(=O)c2cc3c(s2)CCCCC3)c(=O)[nH]c1=O | 19.5% |
| Cc1ccc(N(CC(=O)NCc2ccco2)C(=O)CCC(=O)Nc2nccs2)cc1C | -4.11% |
| CCc1ccc(NC(=O)CSc2nc(O)cc(=O)n2C2CCCC2)cc1 | 37.7% |
| COc1ccc(Cl)cc1NC(=O)CN(C)C(=O)c1cc(=O)c2ccccc2o1 | -2.49% |
| CCOC(=O)c1sc(NC(=O)CSc2ccccn2)c(C#N)c1C | 5.94% |
| CC(=O)N(Cc1ccccc1)Cc1cn(CCC#N)nc1-c1cccc([N+](=O)[O-])c1 | -6.03% |
| CC(/C=C/c1ccco1)=N\NC(=O)c1cccnc1 | 12.9% |
| C/C(CC(=O)N1CCCC1)=N\NC(=O)c1cc2ccccc2cc1O | 7.43% |
| CC(=O)N1CCC(=NNC(=O)c2cc3ccccc3cc2O)CC1 | 4.69% |
| C/C(=N\NC(=O)c1c[nH]c2ccccc12)c1ccc(C)o1 | 33.3% |
| C/C(=N\NC(=O)c1cc2ccccc2cc1O)c1ccc2c(c1)OCO2 | 14.4% |
| CC(/C=C/c1ccco1)=N/NC(=O)c1ccccc1Cl | 48.9% |
| CCCCC(NC(=O)c1ccc(Cl)cc1)C(=O)O (stereo not drawn) | -0.66% |
| O=C(C[n+]1cccc(CNC(=O)c2ccc(OC(F)F)cc2)c1)Nc1ccccc1Cl | 7.02% |
| O=C(c1ccc([N+](=O)[O-])cc1)N1CCN(Cc2ccccc2[N+](=O)[O-])CC1 | 12.7% |
| COc1ccc(C2C(C(=O)NCCN3CCOCC3)c3ccccc3C(=O)N2C2CCCCC2)cc1 (stereo not drawn) | 28.1% |
| O=C(/C=C/NCc1cccnc1)c1ccc(Br)cc1 | 77.9% |
| COc1cc(NC(=O)CSc2nc(=O)n(CCN3CCOCC3)c3c2CCC3)cc(OC)c1 | 1.82% |
| O=C(C1CCCN1S(=O)(=O)c1cccc2nsnc12)N1CCN(c2ccc(F)cc2)CC1 (stereo not drawn) | -10% |
| COc1ccc(N(CC(=O)Nc2ccc(F)c(Cl)c2)S(=O)(=O)c2c(C)noc2C)cc1 | 19.1% |
| CCc1noc(C)c1C(=O)OC(C)C(=O)c1c(C)[nH]c2ccccc12 (stereo not drawn) | 26.3% |
| Cc1cnc(C(=O)OC(C)C(=O)c2c(C)[nH]c3ccccc23)cn1 (stereo not drawn) | 12.1% |

| SMILES | inhibition |
| --- | --- |
| CCN(CC)C(=O)CSc1nnc(-c2ccco2)o1 | 18.1% |
| CCCOc1ccc(C(=O)CCNc2cccc(Cl)c2)cc1 | 74.8% |
| Cc1cccc(OCCn2cccc2/C=C2/C(=O)NC(=O)N(Cc3ccco3)C2=O)c1 | 49.4% |
| O=C1NC(=O)N(Cc2ccco2)C(=O)/C1=C/c1cccn1CCOc1ccccc1Cl | 62.6% |
| O=C(NCCCOc1cccc(CN2CCCCC2)c1)c1ccc(Cl)c(Cl)c1 | 56.6% |
| COc1cccc(Nc2nc(C)cc(C)c2C(N)=O)c1 | -12.4% |
| COc1ccc2cc(CN(Cc3cccs3)Cc3nnnn3Cc3ccccc3)c(=O)[nH]c2c1 | 27.5% |
| Cc1[nH]n(-c2ccccc2)c(=O)c1C(=O)c1cccc(F)c1 | 69% |
| Cc1[nH]n(-c2ccccc2)c(=O)c1C(=O)c1ccc([N+](=O)[O-])cc1 | 16.4% |
| Cc1cccc[n+]1CC(=O)/C=C1\N(C)c2ccccc2C1(C)C | -1.75% |
| COc1ccc(CN2CCC(n3nccc3NC(=O)C3CC3)CC2)c(OC)c1OC | -1.17% |
| O=S(=O)(NCCN1CCOCC1)c1cc(Cl)ccc1Cl | 10.9% |
| Cc1cc(C(=O)N/N=C/c2cccc([N+](=O)[O-])c2O)n[nH]1 | 14.7% |
| Cc1ccsc1/C=N\NC(=O)c1cc(C(C)(C)C)[nH]n1 | 12.6% |
| CC(C)(C)c1cc(C(=O)N/N=C/c2ccc(-c3ccccc3[N+](=O)[O-])o2)n[nH]1 | 26.9% |
| Cc1cc(C(=O)N/N=C/c2ccc(C)s2)n[nH]1 | 4.06% |
| Cc1c(C(=O)OCC[N+]2(C)CCCCC2)oc2ccccc12 | -0.02% |
| O=C(NCC(c1cccs1)N1CCOCC1)c1ccc([N+](=O)[O-])cc1 (stereo not drawn) | -4.42% |
| O=C(NCC(c1cccs1)N1CCOCC1)c1cccc([N+](=O)[O-])c1 (stereo not drawn) | 3.78% |
| CCOCCCN(C(=O)c1snc(C(N)=O)c1N)C(C(=O)NC1CCCC1)c1ccc(O)cc1 (stereo not drawn) | 12.3% |
| CCCN(Cc1nnc(-c2ccccc2Cl)o1)C(=O)c1cc2ccccc2o1 | 30.8% |
| CCCN(Cc1nnc(-c2ccccc2Cl)o1)C(=O)c1oc2ccccc2c1C | -13.1% |
| O=C(C1=COCCO1)N(Cc1nnc(-c2ccccc2Cl)o1)C1CC1 | 2.01% |

| SMILES | inhibition |
| --- | --- |
| O=C(c1ccc(Cl)s1)N(Cc1nnc(-c2ccccc2Cl)o1)C1CC1 | 31.8% |
| COc1ccc(S(=O)(=O)N2CCOC23CCN(S(=O)(=O)c2cc(C)ccc2OC)CC3)cc1 | 5.02% |
| CC(NC(=O)CC1Sc2ccccc2NC1=O)c1ccccc1 (stereo not drawn) | 0.31% |
| CCN(CC)C(=O)C(=O)N/N=C/c1ccc(C(=O)OC)cc1 | -0.1% |
| CCOc1cc2c(cc1OCC)C(c1ccc(C(=O)O)cc1)NCC2 (stereo not drawn) | -6.9% |
| Cc1cccc(C(=O)O/N=C(\N)c2cccc([N+](=O)[O-])c2)c1 | 75% |
| N/C(=N/OC(=O)c1cccc([N+](=O)[O-])c1)c1cccc([N+](=O)[O-])c1 | 18.3% |
| COc1ccc(C(CNC(=O)c2cccc(NC(=O)c3cccs3)c2)N2CCCC2)cc1 (stereo not drawn) | 27.7% |
| CCn1nc(-c2ccccc2)nc2c(=O)n(C)c(=O)nc1-2 | -28.8% |
| Cn1nc(-c2ccccn2)nc2c(=O)n(C)c(=O)nc1-2 | 74.7% |
| CC1(C)CN(c2ccc(Br)cc2Br)C1=O | 8.63% |
| CCOC(=O)N1CCN(S(=O)(=O)c2ccc(C(=O)N(CCCN(C)C)c3nc4cc(OC)ccc4s3)cc2)CC1 | 8.58% |
| OCc1ccc(O)c2ncccc12 | 26% |
| Oc1ccc(CNc2ccccc2F)c2cccnc12 | 38.5% |
| CCCn1c(C(C)Nc2nc(-c3ccc(C)cc3)cs2)nc2cc(Cl)c(Cl)cc21 (stereo not drawn) | 17.9% |
| COc1ccccc1NC(=O)Cn1cnc2sc(C(=O)Nc3cc(OC)c(OC)c(OC)c3)c(C)c2c1=O | -13% |
| Cc1ccc(NC(=S)N2CCC(NC(=O)C3CCCCC3)CC2)cc1C | -8.16% |
| Cc1nn(CC(=O)NCc2cc3ccccc3[nH]2)c(C)c1[N+](=O)[O-] | -11.5% |
| O=C(Nc1ccc(OC(=O)c2ccco2)cc1)c1ccco1 | 53.6% |
| COC(=O)c1ccc(NC(=O)c2ccc(NC(=O)c3ccco3)cc2)cc1 | 9.4% |
| O=C(CNC(=O)c1ccco1)NCC(=O)OCc1ccc(C(=O)Oc2ccc(Cl)cc2)cc1 | 5.36% |
| O=C(CNC(=O)c1ccco1)OCc1ccc(C(=O)c2ccccc2)cc1 | 74.7% |
